Data as given in PubChem BioAssay (NCATS).
Results filed as inconclusive are left out. The source made the active and inactive calls. The call rests on the fitted dose curve; in most records, active means well fitted curve in the direction sought with a large enough effect; inconclusive means small, poorly fitted or top-dose-only effect, or another doubt; inactive means no such curve, though single readings can be large; an effect the other way counts as inactive or inconclusive.

Assays:
[1] = molecular target: Glutathione peroxidase 1 (Homo sapiens) (UniProt P07203); test: Primary qHTS Assay for Inhibitors of Recombinant Selenoprotein Glutathione Peroxidase 1 (GPX1) (AID 1845191); further: nearly all actives have a fitted effect of over 65% in size; on activity, negative = inhibition: on the % scale 0 is the no-effect control and ±100 the full control effect
Glutathione peroxidase 1 (Homo sapiens), sequence (P07203 whole entry, looked up): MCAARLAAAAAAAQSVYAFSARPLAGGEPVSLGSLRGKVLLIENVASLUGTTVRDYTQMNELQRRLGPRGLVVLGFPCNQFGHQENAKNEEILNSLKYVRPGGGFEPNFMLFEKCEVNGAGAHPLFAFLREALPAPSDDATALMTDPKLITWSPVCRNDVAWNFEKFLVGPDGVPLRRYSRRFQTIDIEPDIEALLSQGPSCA
In short: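 GR-coupled readout: NADPH consumption tracked by fluorescence, ex 340/em 450 nm, at t=0 and after 15 min at RT. Final mix 10 nM GPX1, 1 mM GSH, 0.5 mM CHP, 0.5 mM NADPH, 100 nM GR, 0.01% BSA, following 30 min enzyme–compound preincubation.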

[2] = molecular target: Phospholipid hydroperoxide glutathione peroxidase GPX4 (Homo sapiens) (UniProt P36969); test: Primary qHTS Assay for Inhibitors of Recombinant Selenoprotein Glutathione Peroxidase 4 (GPX4) (AID 1845192); further: nearly all actives have a fitted effect of over 65% in size
Phospholipid hydroperoxide glutathione peroxidase GPX4 (Homo sapiens), sequence (P36969 whole entry, looked up): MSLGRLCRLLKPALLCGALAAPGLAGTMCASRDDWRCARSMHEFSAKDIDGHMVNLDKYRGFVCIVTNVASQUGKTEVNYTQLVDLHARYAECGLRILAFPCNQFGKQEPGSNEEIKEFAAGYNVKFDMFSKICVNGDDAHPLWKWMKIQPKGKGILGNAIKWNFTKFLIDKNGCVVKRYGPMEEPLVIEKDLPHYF
In short: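 Steps: GPX4 plus compound, 30 min RT; add GR/GSH/NADPH master mix; start with cumene hydroperoxide; read 340/450 nm fluorescence at 0 and 15 min. Finals were 200 nM GPX4, 1 mM GSH, 0.5 mM CHP, 0.5 mM NADPH, 100 nM GR.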

[3] = molecular target: Luciferin 4-monooxygenase (Photinus pyralis) (UniProt P08659); test: Primary firefly luciferase (FLuc) qHTS assay for identification of artifact compounds. (AID 1845220); further: nearly all actives have a fitted effect of over 60% in size; further: potency means the concentration at half of the fitted maximal effect
In short: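 Titrated compounds were incubated 15 min at RT, protected from light, with luciferin and ATP at 10 uM; reaction started with 10 nM FLuc, luminescence imaged at 5 min, and concentration-response fitted by Hill equation.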

[4] = tested on: Nanoluciferase (engineered Oplophorus gracilirostris luciferase); test: Primary Nanoluciferase (NLuc) qHTS assay for identification of artifact compounds. (AID 1845222); further: potency means the concentration at half of the fitted maximal effect;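 on activity, negative = inhibition: NLuc secreted into diluted conditioned medium of S16 cells; series mostly up to about 54 µM; 0% = DMSO and -100% = no enzyme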
In short: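 qHTS format, against NLuc in S16 cell-conditioned medium. Nano-Glo substrate 1:100 was added after 15 min at room temperature. Luminescence was taken after a further 5 min.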

[5] = Primary redox qHTS assay for identification of artifact compounds. (AID 1845223);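 further: 0% = DMSO and 100% = reference compound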
In short: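 Redox-cycling detection via DTT (250 uM final) oxidation coupled to Amplex Red (25 uM)/HRP (250 mU/mL) in HBSS. 15 min preincubation plus 30 min after DTT, room temperature. Ex/Em 525/598 nm; 4-parameter Hill fit against DMSO and 10 uM DA3003.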

CC1(C)SCCN(S(=O)(=O)c2ccc(Oc3ccncc3)cc2)[C@H]1C(=O)NO
inactive: Potency [1] | Potency [2] | Potency [3] | Potency [4] | Potency [5]

CC(/C=C/C(=O)NO)=C\[C@@H](C)C(=O)c1ccc(N(C)C)cc1
inactive: Potency [1] | Potency [2] | Potency [3] | Potency [4] | Potency [5]

C[C@H]1CO[C@@H]2Cn3cc(C(=O)NCc4ccc(F)cc4F)c(=O)c(O)c3C(=O)N12
inactive: Potency [1] | Potency [2] | Potency [3] | Potency [4] | Potency [5]

CC1CCCC(O)CC(=O)c2c(O)cc(O)cc2CC(=O)O1 (centres undefined)
inactive: Potency [1] | Potency [2] | Potency [3] | Potency [4] | Potency [5]

CN1CCN(c2ccc(Nc3cc(-c4cccc(-n5ccc6cc(C7CC7)cc(F)c6c5=O)c4CO)cn(C)c3=O)nc2)CC1
inactive: Potency [1] | Potency [2] | Potency [3] | Potency [4] | Potency [5]

N#CSc1cc(SC#N)c(N)nc1N
inactive: Potency [1] | Potency [2] | outcome [3] inactive [at 11.6 µM] | activity, negative = inhibition [4] -17.4% [at 11.6 µM]

O=C(NNc1nc2cc(F)ccc2n2cccc12)c1cnccn1
inactive: Potency [1] | Potency [2] | Potency [3] | Potency [4] | Potency [5]

C=C1C(=O)O[C@@H]2C[C@H](C)[C@@H]3CC(=O)[C@H](O)[C@@]3(C)C[C@H]12
inactive: Potency [1] | Potency [2] | Potency [3] | Potency [4] | Potency [5]

CC(=O)O[C@]1(C(C)=O)CC[C@H]2[C@@H]3CCC4=CC(=O)CCC4=C3[C@@H](c3ccc(N(C)C)cc3)C[C@@]21C
inactive: Potency [1] | Potency [2] | Potency [3] | Potency [4] | Potency [5]

CCC(CC)Nc1nc(C)c(-c2ccc(OC(F)(F)F)cc2OC)nc1OC
inactive: Potency [1] | Potency [2] | Potency [3] | Potency [4] | Potency [5]

CC(=O)OC1CC2(C)C(CCC(C)C23Cc2c(O)cc(CO)c(C=O)c2O3)C(C)(C)C1O (centres undefined)
inactive: Potency [1] | Potency [2] | Potency [3] | Potency [4]

COC1C(OC(=O)/C=C/C=C/C=C/C=C/C(=O)O)CCC2(CO2)C1C1(C)OC1CC=C(C)C (centres undefined)
inactive: Potency [1] | Potency [2] | Potency [3] | Potency [4] | Potency [5]

C=CC(=O)Nc1ccc(CN2C(=O)N(c3cc(OC)cc(OC)c3)Cc3cnc(Nc4ccc(N5CCN(C)CC5)cc4)nc32)cc1
inactive: Potency [1] | Potency [2] | Potency [3] | Potency [4] | Potency [5]

C=CC(=O)N1CCCN(c2cc(NCCC(=O)O)nc(-c3ccccn3)n2)CC1
inactive: Potency [1] | Potency [2] | Potency [3] | Potency [4] | Potency [5]

O=c1[nH]cnc2c([C@@H]3N[C@H](CO)[C@@H](O)[C@H]3O)c[nH]c12
inactive: Potency [1] | Potency [2] | Potency [3] | Potency [4] | Potency [5]

COc1ccccc1C(=O)Nc1cc2c(cc1N1CCCC1)n(C)c(=O)n2C
inactive: Potency [1] | Potency [2] | Potency [3] | Potency [4] | Potency [5]

Cc1nnc(-c2ccc(-c3ccc(C(=O)Nc4ccc(O)c(N5CCN(C)CC5)c4)cc3)c(C)c2)o1
inactive: Potency [1] | Potency [2] | Potency [3]
active: Potency [4] 1.51 µM

O=C(c1ccc(OC(F)F)c(C#Cc2ccccn2)c1)N1Cc2cccnc2C1
inactive: Potency [1] | Potency [2] | Potency [3] | Potency [4]

O=C(Nc1ccc(-n2nc(C(F)(F)F)cc2C(F)(F)F)cc1)c1ccncc1F
inactive: Potency [1] | Potency [2] | Potency [3] | Potency [4] | Potency [5]

O=C(NO)c1ccc(CC(=O)N(CCO)c2ccccc2)cc1
inactive: Potency [1] | Potency [2] | Potency [3] | Potency [4] | Potency [5]

C=C1C(=O)OC2CC(C)C(CCC(C)O)=CCC12 (centres undefined)
inactive: Potency [1] | Potency [2] | Potency [4] | Potency [5]
active: Potency [3] 6.75 µM

COc1cc2c(cc1OCCCN1CCCC1)N=C(N)C21CCC1
inactive: Potency [1] | Potency [2] | Potency [3] | Potency [4]

CC(C)c1cccc(C(C)C)c1NC(=O)Nc1ccc(Sc2ccc([N+](=O)[O-])cc2)cc1
inactive: Potency [1] | Potency [2] | Potency [3] | Potency [4] | Potency [5]

C=C[C@@]1(C)CCC2C(=CCC3[C@]2(C)CCC[C@@]3(C)C(=O)O)C1 (some centres undefined)
inactive: Potency [1] | Potency [2] | Potency [3] | Potency [4]

CN1CCc2cc3c(cc2C(=O)Cc2cc4c(cc2C1)OCO4)OCO3
inactive: Potency [1] | Potency [2] | Potency [3] | Potency [4] | Potency [5]

C=C(C(=O)O)[C@@H]1CC=C(CCC(C)=O)[C@@H](C)CC1
inactive: Potency [1] | Potency [2] | Potency [3] | Potency [4] | Potency [5]

CC[C@@H](C)[C@@H]1OC2(C=C[C@H]1C)C[C@@H]1C[C@H](C/C=C(\C)[C@H](O[C@H]3C[C@H](OC)[C@H](O[C@H]4C[C@H](OC)[C@H](NC(C)=O)[C@H](C)O4)[C@H](C)O3)[C@H](C)/C=C/C=C3\CO[C@H]4[C@H](O)C(C)=C[C@@H](C(=O)O1)[C@@]34O)O2 (some centres undefined)
inactive: Potency [1] | Potency [2] | Potency [3] | Potency [4] | Potency [5]

Cc1cc(F)ccc1[C@H]1C[C@@H](N2CCN3C(=O)CC[C@H]3C2)CCN1C(=O)N(C)[C@H](C)c1cc(C(F)(F)F)cc(C(F)(F)F)c1
inactive: Potency [1] | Potency [2] | Potency [3] | Potency [4] | Potency [5]
